Assay [1] deals with Plasmodium falciparum Sir2 (PF13_0152, Sir2A). The assay can be described thus: pfSir2 binders on small-molecule microarrays, primary screen, biochemical, small-molecule microarray, 635 nm fluorescence (AID 1098).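 Also: score merges spot fluorescence intensity with its signal-to-noise ratio.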 The conditions noted are these: small-molecule microarray binding, fluorescence 635 nm; higher = more signal.
Assay [2] can be described thus: small-molecule microarray binders of probe aDKK1, primary screen, biochemical, biotinylated probe, 635/667 nm fluorescence (AID 1099).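 Also: score merges 667nm spot fluorescence with signal to noise across triplicate slides.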 The conditions noted are these: higher = more signal.
Assay [3] is described as follows: small-molecule microarray binders of probe aCHRDL2, primary screen, biochemical, biotinylated probe, 635/667 nm fluorescence (AID 1100). The following applies: higher = more signal.
Assay [4] in a line: splicing luciferase reporter signal modulators, primary screen, spliceosome inhibition project, cell-based, HEK293, splice +/- reporter (AID 1101).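 Also: HEK293 cells carrying a splicing-competent luciferase reporter gene; test concentration not given here.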 The following applies: luminescence, 24 h, higher = more signal, called active from +8 up or from −8 down. (In general: In a reporter assay the amount or activity of a reporter protein is the signal.)
Assay [5] has as its target Fibroblast growth factor 10 (Homo sapiens) (UniProt O15520). The assay can be described thus: FGF10 binders on small-molecule microarrays, primary screen, biochemical, small-molecule microarray, 635 nm fluorescence (AID 1102). The conditions noted are these: FGF10 binding, fluorescence 635 nm, higher = more signal.
The subject of assay [6] is glycogen synthase kinase-3 (GSK3A per assay name; protocol says GSK3B). The experiment in a line: GSK3 binders on small-molecule microarrays, primary screen, biochemical, small-molecule microarray, 635 nm fluorescence, GSK3A (AID 1103). Also: the record names both GSK3A and GSK3B. The conditions noted are these: small-molecule microarray binding, fluorescence 635 nm; higher = more signal.
The target in assay [7] is Epidermal growth factor receptor (Homo sapiens) (UniProt P00533). The experiment in a line: EGFR binders on small-molecule microarrays, primary screen, biochemical, small-molecule microarray, 635 nm fluorescence (AID 1104).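 Also: score merges 667 nm emission intensity with spot signal to noise over triplicate slides.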 The following applies: EGFR binding, higher = more signal.
Assay [8] deals with Follistatin-related protein 3 (Homo sapiens) (UniProt O95633). The experiment in a line: FSTL3 binders on small-molecule microarrays, primary screen, biochemical, small-molecule microarray, 635 nm fluorescence (AID 1105).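 Also: score merges emission near 667 nm and signal to noise per printed spot across three slides.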 The conditions noted are these: FSTL3 binding, higher = more signal.
In assay [9] the target is Dickkopf-related protein 1 (Homo sapiens) (UniProt O94907). The assay can be described thus: DKK1 binders on small-molecule microarrays, primary screen, biochemical, small-molecule microarray, 635 nm fluorescence scan (AID 1106).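 Also: score merges emission near 667 nm with signal to noise over three replicate slides.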 The conditions noted are these: DKK1 binding, higher = more signal.
The test system of assay [10] is Inhibin beta A chain (activin A). The experiment in a line: INHBA (activin A) binders on microarrays, primary screen, biochemical, small-molecule microarray, 635 nm fluorescence scan (AID 1107).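 Also: mouse activin A protein probed at 4.33 µg/mL on printed slides; score merges bound-protein fluorescence near 667 nm with spot signal-to-noise.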 The following applies: small-molecule microarray binding, higher = more signal.
The test system of assay [11] is Human papillomavirus type 1a protein E7 (residues 44-93). The experiment in a line: HPV1a E7 fragment binders on microarrays, primary screen, biochemical, small-molecule microarray, residues 44-93, 635 nm fluorescence (AID 1108).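 Also: E7 fragment applied at 1 µg/mL in TBST for 1 h at 4 C; score combines spot fluorescence with its signal to noise ratio.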 The following applies: small-molecule microarray binding, fluorescence 635 nm; higher = more signal.
The nature of assay [12]: modulators of HCV replicon luciferase signal, primary screen, HCV replication inhibitor project, Huh7 cells, luciferase reporter (AID 1109).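 Also: huh7 hepatoma cells harbouring a luciferase neomycin HCV replicon reporter; luciferase luminescence as measure of HCV replicon replication; test concentration not given here.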 The conditions noted are these: 48 h, higher = more signal.
For assay [13], the target named is Left-right determination factor 2 (Homo sapiens) (UniProt O00292). The experiment in a line: LEFTY2 binders on small-molecule microarrays, primary screen, biochemical, small-molecule microarray, 635 nm fluorescence scan (AID 1110). The following applies: LEFTY2 binding, higher = more signal.
Assay [14] has as its target Calmodulin-1 (Homo sapiens) (UniProt P0DP23). The assay can be described thus: CALM1 binders on microarrays, EGTA buffer, profiling panel, biochemical, small-molecule microarray, Cy5-labelled CALM1 (AID 1111).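 Also: labelled calmodulin applied in Tris saline Tween buffer holding calcium plus EGTA and DTT.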 The conditions noted are these: Cy5-CALM1 binding fluorescence, higher = more signal.
Assay [15] has the same target. The experiment in a line: calcium-bound CALM1 binders on microarrays, profiling panel, artefact control for SMM control-protein annotation, biochemical, small-molecule microarray, Cy5-labelled CALM1, plus calcium (AID 1112).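 Also: score merges spot fluorescence with signal to noise from triplicate slides.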 The following applies: Cy5-CALM1 binding fluorescence, higher = more signal.
Assay [16] is described as follows: small-molecule microarray binders of probe aWnt5a, primary screen, biochemical, biotinylated probe, 635/667 nm fluorescence (AID 1113).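 Also: score merges 667 nm fluorescence intensity with signal-to-noise per printed feature.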 The conditions noted are these: higher = more signal.
Assay [17] is described as follows: small-molecule microarray binders of probe aShh, primary screen, biochemical, biotinylated probe, 635/667 nm fluorescence (AID 1114).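 Also: probe is biotin-labelled aShh protein from a stem cell growth factor screen; measures binding of labelled protein to compounds printed on the slide; score merges feature fluorescence at 667 nm with signal-to-noise.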 The conditions noted are these: higher = more signal.
Assay [18] in a line: small-molecule microarray binders of probe aNog, primary screen, biochemical, biotinylated probe, 635/667 nm fluorescence (AID 1115).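 Also: probe is biotinylated aNog protein used at 0.15 µg/mL for 1 h at 4 C; z-score combines 667 nm fluorescence of each spot with its signal to noise.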 The conditions noted are these: higher = more signal.
The target in assay [19] is Torsin-1A-interacting protein 1 (Homo sapiens) (UniProt Q5JTV8). The assay can be described thus: LAP1 binders from COS7 cell lysate, primary screen, small-molecule microarray, 635/667 nm fluorescence (AID 1116). The conditions noted are these: COS7-hLAP1 lysate binding, 635 nm fluorescence, higher = more signal.
Assay [20] addresses Alpha-bungarotoxin (Bungarus multicinctus) (UniProt P60615). The assay can be described thus: alpha-bungarotoxin binders on microarray, profiling panel, artefact control for SMM control protein annotation, biochemical, small-molecule microarray, Alexa647 label, 635/667 nm fluorescence (AID 1117). The following applies: alpha-BTX-A647 binding fluorescence, higher = more signal.

Results on five molecules are retold here after PubChem BioAssay.

Structures are written as SMILES. The source made the active and inactive calls.

Chain of Dickkopf-related protein 1 (Homo sapiens) (O94907 whole entry, looked up): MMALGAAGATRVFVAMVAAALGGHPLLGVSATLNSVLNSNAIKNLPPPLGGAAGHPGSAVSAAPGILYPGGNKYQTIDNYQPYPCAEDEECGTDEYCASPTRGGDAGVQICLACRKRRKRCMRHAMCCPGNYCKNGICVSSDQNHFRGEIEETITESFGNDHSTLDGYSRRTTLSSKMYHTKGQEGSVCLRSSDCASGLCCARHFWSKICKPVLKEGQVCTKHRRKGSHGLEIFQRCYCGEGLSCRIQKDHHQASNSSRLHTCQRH
Chain of Torsin-1A-interacting protein 1 (Homo sapiens) (Q5JTV8 whole entry, looked up): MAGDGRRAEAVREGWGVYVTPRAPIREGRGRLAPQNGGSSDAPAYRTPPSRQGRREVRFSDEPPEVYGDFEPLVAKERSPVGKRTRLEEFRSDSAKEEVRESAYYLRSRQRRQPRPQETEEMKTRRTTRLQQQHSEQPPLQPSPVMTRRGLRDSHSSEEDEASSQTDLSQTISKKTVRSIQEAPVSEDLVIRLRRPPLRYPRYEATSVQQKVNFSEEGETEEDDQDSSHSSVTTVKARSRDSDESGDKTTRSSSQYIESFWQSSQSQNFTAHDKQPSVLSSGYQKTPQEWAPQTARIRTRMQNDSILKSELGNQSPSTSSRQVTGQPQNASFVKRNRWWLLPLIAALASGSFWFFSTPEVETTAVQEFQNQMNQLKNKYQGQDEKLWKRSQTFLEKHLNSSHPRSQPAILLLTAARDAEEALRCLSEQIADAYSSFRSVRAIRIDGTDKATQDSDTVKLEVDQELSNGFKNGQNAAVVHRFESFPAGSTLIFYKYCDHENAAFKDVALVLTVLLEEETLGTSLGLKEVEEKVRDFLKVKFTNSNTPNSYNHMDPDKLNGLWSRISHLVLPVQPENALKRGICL
Chain of Left-right determination factor 2 (Homo sapiens) (O00292 whole entry, looked up): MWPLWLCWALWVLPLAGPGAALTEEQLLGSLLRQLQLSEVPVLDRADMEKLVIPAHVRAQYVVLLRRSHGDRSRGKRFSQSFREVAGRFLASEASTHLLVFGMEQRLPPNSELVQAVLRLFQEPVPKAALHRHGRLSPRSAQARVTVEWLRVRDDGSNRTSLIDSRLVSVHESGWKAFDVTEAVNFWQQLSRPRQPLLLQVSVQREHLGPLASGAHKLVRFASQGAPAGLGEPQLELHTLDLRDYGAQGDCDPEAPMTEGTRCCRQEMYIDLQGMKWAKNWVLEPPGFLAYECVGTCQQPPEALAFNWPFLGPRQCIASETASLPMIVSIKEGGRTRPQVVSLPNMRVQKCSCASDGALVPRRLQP
Chain of Fibroblast growth factor 10 (Homo sapiens) (O15520 whole entry, looked up): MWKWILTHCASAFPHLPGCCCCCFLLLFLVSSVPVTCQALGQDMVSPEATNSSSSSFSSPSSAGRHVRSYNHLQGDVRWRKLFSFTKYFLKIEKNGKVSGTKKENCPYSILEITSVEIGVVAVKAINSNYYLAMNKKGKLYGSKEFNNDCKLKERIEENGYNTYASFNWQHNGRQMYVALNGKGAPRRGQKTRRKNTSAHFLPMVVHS
Chain of Epidermal growth factor receptor (Homo sapiens) (P00533 whole entry, looked up): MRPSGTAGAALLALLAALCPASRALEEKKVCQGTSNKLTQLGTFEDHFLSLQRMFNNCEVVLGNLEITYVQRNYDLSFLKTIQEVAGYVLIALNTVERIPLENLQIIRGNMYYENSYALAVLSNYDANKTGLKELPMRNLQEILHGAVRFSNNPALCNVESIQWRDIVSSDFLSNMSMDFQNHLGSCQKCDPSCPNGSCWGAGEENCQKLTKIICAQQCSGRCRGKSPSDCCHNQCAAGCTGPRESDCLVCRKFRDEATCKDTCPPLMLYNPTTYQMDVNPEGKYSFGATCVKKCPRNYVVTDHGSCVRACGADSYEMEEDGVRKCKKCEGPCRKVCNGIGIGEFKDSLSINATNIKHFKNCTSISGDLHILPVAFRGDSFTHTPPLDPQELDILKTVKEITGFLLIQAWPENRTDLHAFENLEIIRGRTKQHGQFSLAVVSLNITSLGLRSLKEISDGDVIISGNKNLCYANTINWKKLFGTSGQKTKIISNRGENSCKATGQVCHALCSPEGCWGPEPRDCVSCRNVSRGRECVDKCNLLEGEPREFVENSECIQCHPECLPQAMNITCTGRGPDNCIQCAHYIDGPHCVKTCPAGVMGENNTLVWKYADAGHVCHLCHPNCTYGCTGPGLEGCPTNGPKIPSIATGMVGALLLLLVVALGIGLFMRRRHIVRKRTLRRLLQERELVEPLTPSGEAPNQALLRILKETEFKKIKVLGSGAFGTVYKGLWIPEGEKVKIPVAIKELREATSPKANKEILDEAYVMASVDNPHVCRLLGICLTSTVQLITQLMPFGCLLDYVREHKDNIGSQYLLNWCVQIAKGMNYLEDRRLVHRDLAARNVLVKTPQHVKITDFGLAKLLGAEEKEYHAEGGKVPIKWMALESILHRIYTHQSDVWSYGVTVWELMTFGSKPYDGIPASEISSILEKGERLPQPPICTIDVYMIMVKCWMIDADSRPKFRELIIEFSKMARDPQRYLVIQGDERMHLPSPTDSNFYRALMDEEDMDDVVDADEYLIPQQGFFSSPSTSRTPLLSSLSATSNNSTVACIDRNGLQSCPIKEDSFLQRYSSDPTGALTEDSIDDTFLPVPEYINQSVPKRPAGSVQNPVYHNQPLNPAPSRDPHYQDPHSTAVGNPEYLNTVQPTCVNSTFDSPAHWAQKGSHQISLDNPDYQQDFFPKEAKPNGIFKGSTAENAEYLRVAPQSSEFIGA
Chain of Alpha-bungarotoxin (Bungarus multicinctus) (P60615 whole entry, looked up): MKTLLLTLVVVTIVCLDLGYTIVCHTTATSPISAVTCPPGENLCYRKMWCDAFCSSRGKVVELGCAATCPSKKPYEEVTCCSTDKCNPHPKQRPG
Chain of Follistatin-related protein 3 (Homo sapiens) (O95633 whole entry, looked up): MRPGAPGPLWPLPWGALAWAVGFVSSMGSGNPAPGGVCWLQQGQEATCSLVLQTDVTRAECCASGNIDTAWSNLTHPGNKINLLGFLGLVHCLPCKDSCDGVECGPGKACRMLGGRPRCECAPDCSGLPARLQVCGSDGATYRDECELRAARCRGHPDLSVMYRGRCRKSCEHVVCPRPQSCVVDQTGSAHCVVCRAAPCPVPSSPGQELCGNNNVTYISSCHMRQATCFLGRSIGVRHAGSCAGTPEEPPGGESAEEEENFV

Turning to `COCCOC(=O)N1C(=O)[C@@]2(c3cc(C#Cc4ccc(OC)cc4)ccc31)[C@H](c1ccc(OCCO)cc1)N1[C@H](c3ccccc3)[C@H](c3ccccc3)OC(=O)[C@H]1[C@@H]2C(=O)NC[C@H](O)c1ccccc1`, the composite z-score amounted to 1.38 in assay [1]; 0.92 in [2]; 0.537 in assay [3]; 1.16 in assay [5]; 1.27 in assay [6]; 0.696 in [7]. Besides, the composite z-score in [8] worked out at 0.475; in assay [9] it was 0.473; in assay [10] it was 0.961; in assay [11], 1.12; in assay [13], 1.25; in assay [14] it was 1.15. In addition, the composite z-score was 0.842 in assay [15]; 0.0078 in [16]; -0.273 in assay [17]; 0.338 in assay [18]; 0.851 in assay [19]; 1.4 in assay [20]. Moreover, the figures for the z-score in assay [4] and in [12] were -0.279 (inactive) and -1.69, respectively.

Regarding `COC(=O)[C@@]1(Cc2ccc(OC)cc2)[C@H]2c3cc(C(=O)N4CCCC4)n(Cc4c(CO)[nH]cc(C)c4=O)c3C[C@H]2CN1C(=O)c1ccccc1`, the composite z-score in [1] is 0.488; in [2] it was 2.01; in [3], 1.13; in assay [5], 0.404; in assay [6], 0.237; in assay [7], -0.0221. Further, the composite z-score in [8] was 0.158; in [9], -0.59; in assay [10], 1.02; in assay [11] it was -0.78; in [13], -0.181; in assay [14], 2.05. For the same molecule, the composite z-score was 0.593 in assay [15]; 0.0328 in assay [16]; -0.156 in assay [17]; 0.947 in assay [18]; 2.32 in [19]; 0.12 in assay [20]. Further, the results for the z-score in assay [4] and in assay [12] were -1.14 (inactive) and -1.4, respectively.

For `C=CCNC(=O)[C@H]1[C@@H]2C(=O)O[C@@H](c3ccccc3)[C@@H](c3ccccc3)N2[C@@H](c2ccccc2OCCO)[C@]12C(=O)N(C(=O)OCCOC)c1ccc(C#Cc3ccc(OC)cc3)cc12`, the composite z-score in assay [1] came out at 0.801; in [2], 0.256; in assay [3] it was 0.581; in [5], 0.654; in [6], 1.06; in [7], 0.301. Moreover, the composite z-score in assay [8] is 0.0527; in assay [9] it was -0.163; in assay [10], 0.032; in [11], 1.39; in assay [13] it was 0.342; in assay [14], 1.39. Moreover, the composite z-score in [15] is 0.37; in assay [16], -0.152; in [17] it was -0.0011; in assay [18] it was 0.254; in [19], 0.143; in [20], 1.3. Besides, the values for the z-score in assay [4] and in assay [12] were 0.522 (inactive) and -2.79, respectively.

Turning to `[N-]=[N+]=Nc1ccccc1[C@@H]1OC(c2ccc(OCCCO)cc2)=N[C@]1(Cc1ccccc1)C(=O)NCCN1CCOCC1`, the composite z-score in assay [1] is 0.669; in assay [2] it was 0.652; in [3], 0.825; in [5], 1.1; in assay [6], 0.774; in assay [7], -0.04. Also, the composite z-score in assay [8] was 0.952; in assay [9], -0.326; in [10] it was 0.33; in assay [11], 1.5; in assay [13], -0.429; in assay [14], -0.0408. For the same molecule, the composite z-score was determined as 0.741 in [15]; 0.0044 in [16]; 0.185 in [17]; 0.996 in assay [18]; 1.52 in assay [19]; 1.23 in [20]. In addition, the z-score in assay [4] is -0.299 (inactive); in [12] it was -2.41.

For `CC(C)NC(=O)[C@@]1(c2ccc([N+](=O)[O-])cc2)CC(=O)N(CC23CC4CC(CC(C4)C2)C3)[C@@H]1c1ccc(CO)cc1`, the composite z-score in assay [1] was 1.4; in [2], 0.998; in [3], 0.931; in [5] it was 0.911; in assay [6], 1.34; in assay [7], 0.396. Further, the composite z-score turned out to be 1.45 in assay [8]; 1.3 in assay [9]; 0.64 in assay [10]; 0.939 in assay [11]; 1.03 in [13]; 1.03 in assay [14]. In addition, the composite z-score was -0.0022 in [15]; 0.289 in [16]; 0.321 in [17]; 1.85 in assay [18]; 1.52 in assay [19]; 1.37 in assay [20]. Moreover, the z-score was -0.279 (inactive) in assay [4] and -2.7 in assay [12].
